In test [1] the target is T1, Ephrin type-B receptor 2 (Homo sapiens) (UniProt P29323).
T1 sequence (whole entry): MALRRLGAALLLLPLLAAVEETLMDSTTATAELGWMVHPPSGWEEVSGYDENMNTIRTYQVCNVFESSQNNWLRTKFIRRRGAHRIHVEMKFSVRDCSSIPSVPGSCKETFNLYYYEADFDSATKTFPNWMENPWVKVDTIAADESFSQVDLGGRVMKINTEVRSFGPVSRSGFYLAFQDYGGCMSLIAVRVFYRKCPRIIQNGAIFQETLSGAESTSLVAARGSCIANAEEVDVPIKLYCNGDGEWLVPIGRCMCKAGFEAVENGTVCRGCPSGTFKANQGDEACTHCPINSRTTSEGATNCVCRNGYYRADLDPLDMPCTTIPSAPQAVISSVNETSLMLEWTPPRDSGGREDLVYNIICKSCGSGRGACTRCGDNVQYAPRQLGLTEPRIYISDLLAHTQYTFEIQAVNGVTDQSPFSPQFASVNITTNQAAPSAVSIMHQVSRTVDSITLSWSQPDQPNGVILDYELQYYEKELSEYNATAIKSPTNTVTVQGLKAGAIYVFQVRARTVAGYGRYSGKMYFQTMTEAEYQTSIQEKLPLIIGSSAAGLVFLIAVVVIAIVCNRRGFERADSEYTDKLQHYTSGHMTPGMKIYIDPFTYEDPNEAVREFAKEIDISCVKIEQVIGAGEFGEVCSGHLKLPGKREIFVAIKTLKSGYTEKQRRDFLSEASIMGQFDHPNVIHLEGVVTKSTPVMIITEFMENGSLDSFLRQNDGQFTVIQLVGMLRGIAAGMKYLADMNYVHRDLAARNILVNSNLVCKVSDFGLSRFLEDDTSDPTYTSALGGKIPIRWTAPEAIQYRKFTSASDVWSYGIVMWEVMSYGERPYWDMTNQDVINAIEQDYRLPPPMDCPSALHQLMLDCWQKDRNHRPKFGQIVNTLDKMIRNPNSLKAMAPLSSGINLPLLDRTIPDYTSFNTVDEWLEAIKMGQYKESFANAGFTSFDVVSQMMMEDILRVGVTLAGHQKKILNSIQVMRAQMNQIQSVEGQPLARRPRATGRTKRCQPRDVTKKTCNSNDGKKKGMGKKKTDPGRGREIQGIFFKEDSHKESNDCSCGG
The note with it: at 1 µM.

The target in test [2] is T2, Ephrin type-B receptor 3 (Homo sapiens) (UniProt P54753).
T2 sequence (whole entry): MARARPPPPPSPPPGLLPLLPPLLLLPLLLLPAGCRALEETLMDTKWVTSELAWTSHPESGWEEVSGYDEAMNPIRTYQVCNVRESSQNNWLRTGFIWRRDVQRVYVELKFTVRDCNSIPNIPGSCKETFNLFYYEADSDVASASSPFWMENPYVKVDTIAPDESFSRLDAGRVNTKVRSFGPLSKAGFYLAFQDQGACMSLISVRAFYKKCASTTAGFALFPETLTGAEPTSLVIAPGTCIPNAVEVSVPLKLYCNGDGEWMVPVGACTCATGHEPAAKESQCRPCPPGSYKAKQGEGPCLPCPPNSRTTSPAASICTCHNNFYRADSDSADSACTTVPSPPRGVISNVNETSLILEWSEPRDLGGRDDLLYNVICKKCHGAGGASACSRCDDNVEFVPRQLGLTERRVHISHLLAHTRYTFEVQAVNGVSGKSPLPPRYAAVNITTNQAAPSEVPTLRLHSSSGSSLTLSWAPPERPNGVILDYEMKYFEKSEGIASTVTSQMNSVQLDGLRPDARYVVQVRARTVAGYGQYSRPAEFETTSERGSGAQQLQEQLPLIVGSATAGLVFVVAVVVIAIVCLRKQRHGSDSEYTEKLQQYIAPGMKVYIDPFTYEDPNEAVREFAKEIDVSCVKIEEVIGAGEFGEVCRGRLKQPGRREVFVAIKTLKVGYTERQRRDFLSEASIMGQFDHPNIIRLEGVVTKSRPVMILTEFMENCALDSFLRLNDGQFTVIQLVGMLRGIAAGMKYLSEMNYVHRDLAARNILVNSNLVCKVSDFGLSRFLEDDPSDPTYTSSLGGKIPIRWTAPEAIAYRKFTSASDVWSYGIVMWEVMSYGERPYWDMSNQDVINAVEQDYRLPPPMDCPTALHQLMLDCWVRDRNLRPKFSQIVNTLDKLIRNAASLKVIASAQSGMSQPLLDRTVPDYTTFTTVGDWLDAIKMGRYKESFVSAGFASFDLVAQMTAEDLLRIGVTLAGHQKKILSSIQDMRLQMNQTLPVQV
Particulars: at 0.1 µM.

Test [3] concerns the target T2, Ephrin type-B receptor 3 (Homo sapiens). Particulars: at 1 µM.
Test [4] has as its target T3, Ephrin type-B receptor 4 (Homo sapiens) (UniProt P54760).
T3 sequence (whole entry): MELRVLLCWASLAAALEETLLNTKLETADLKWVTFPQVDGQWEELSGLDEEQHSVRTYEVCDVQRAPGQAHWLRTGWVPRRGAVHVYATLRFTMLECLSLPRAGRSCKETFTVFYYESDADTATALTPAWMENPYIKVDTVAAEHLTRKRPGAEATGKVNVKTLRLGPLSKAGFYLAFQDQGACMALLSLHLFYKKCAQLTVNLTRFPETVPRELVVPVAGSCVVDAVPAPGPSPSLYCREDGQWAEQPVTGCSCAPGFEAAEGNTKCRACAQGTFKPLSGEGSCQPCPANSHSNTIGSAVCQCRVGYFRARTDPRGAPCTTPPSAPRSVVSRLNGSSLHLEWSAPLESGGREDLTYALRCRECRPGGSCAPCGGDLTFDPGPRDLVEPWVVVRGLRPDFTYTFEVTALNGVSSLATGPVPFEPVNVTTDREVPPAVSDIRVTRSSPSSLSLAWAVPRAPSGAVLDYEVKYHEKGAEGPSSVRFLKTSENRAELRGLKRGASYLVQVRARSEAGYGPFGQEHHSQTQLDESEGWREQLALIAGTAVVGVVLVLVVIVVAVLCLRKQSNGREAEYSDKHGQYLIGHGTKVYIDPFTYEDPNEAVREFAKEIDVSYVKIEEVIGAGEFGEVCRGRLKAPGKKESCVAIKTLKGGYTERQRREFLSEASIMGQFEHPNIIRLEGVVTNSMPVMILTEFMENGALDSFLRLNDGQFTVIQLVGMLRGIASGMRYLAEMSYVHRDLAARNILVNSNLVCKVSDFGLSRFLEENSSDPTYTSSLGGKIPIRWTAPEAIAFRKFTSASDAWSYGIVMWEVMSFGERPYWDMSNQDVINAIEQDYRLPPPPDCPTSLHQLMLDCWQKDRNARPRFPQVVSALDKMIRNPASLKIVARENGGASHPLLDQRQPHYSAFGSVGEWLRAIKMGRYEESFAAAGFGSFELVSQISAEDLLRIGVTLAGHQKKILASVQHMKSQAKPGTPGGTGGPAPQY
The note with it: at 0.1 µM.

Test [5] concerns the target T3, Ephrin type-B receptor 4 (Homo sapiens). Particulars: at 1 µM.
For test [6], the target named is Receptor tyrosine-protein kinase erbB-2 (Homo sapiens) (UniProt P04626). Particulars: at 0.1 µM.
The target is the same in test [7]. Particulars: at 1 µM.
In test [8] the target is Receptor tyrosine-protein kinase erbB-4 (Homo sapiens) (UniProt Q15303). The note with it: at 0.1 µM.
Test [9] shares this target. Particulars: at 1 µM.
The target in test [10] is Tyrosine-protein kinase Fer (Homo sapiens) (UniProt P16591). Particulars: at 0.1 µM.
Test [11] has the same target. Particulars: at 1 µM.
In test [12] the target is Tyrosine-protein kinase Fes/Fps (Homo sapiens) (UniProt P07332). The note with it: at 0.1 µM.
The target is the same in test [13]. Particulars: at 1 µM.
In test [14] the target is Fibroblast growth factor receptor 1 (Homo sapiens) (UniProt P11362). The note with it: at 0.1 µM.
Test [15] has the same target. Particulars: at 1 µM.
Test [16] addresses Fibroblast growth factor receptor 2 (Homo sapiens) (UniProt P21802). The note with it: at 0.1 µM.
Test [17] has the same target. Particulars: at 1 µM.
Test [18] addresses Fibroblast growth factor receptor 3 (Homo sapiens) (UniProt P22607). The note with it: at 0.1 µM.
Test [19] shares this target. The note with it: at 1 µM.
Test [20] deals with Fibroblast growth factor receptor 4 (Homo sapiens) (UniProt P22455). The note with it: at 0.1 µM.
Sequence of Fibroblast growth factor receptor 4 (Homo sapiens) (P22455 22-802 limits assumed): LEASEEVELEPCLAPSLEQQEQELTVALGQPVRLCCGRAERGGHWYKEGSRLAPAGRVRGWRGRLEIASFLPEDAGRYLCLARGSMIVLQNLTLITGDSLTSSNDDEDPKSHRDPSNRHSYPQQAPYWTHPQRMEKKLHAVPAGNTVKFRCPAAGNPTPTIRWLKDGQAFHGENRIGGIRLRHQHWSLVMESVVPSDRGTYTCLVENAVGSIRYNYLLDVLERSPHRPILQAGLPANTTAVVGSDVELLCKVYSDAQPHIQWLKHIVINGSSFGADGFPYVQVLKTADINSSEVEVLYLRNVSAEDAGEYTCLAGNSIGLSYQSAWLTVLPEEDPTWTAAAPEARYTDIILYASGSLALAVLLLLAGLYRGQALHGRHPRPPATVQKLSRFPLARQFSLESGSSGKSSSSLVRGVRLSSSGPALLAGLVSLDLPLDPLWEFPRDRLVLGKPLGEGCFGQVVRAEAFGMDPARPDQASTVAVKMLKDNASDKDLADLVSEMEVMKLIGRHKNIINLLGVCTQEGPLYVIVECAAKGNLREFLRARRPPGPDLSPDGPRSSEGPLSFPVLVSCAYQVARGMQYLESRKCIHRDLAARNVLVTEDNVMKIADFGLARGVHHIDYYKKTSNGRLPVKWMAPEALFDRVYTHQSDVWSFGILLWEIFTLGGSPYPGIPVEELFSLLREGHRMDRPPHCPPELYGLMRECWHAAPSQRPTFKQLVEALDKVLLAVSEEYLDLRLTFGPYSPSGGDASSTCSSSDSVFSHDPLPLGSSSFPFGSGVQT

Sequence of Receptor tyrosine-protein kinase erbB-4 (Homo sapiens) (Q15303 whole entry): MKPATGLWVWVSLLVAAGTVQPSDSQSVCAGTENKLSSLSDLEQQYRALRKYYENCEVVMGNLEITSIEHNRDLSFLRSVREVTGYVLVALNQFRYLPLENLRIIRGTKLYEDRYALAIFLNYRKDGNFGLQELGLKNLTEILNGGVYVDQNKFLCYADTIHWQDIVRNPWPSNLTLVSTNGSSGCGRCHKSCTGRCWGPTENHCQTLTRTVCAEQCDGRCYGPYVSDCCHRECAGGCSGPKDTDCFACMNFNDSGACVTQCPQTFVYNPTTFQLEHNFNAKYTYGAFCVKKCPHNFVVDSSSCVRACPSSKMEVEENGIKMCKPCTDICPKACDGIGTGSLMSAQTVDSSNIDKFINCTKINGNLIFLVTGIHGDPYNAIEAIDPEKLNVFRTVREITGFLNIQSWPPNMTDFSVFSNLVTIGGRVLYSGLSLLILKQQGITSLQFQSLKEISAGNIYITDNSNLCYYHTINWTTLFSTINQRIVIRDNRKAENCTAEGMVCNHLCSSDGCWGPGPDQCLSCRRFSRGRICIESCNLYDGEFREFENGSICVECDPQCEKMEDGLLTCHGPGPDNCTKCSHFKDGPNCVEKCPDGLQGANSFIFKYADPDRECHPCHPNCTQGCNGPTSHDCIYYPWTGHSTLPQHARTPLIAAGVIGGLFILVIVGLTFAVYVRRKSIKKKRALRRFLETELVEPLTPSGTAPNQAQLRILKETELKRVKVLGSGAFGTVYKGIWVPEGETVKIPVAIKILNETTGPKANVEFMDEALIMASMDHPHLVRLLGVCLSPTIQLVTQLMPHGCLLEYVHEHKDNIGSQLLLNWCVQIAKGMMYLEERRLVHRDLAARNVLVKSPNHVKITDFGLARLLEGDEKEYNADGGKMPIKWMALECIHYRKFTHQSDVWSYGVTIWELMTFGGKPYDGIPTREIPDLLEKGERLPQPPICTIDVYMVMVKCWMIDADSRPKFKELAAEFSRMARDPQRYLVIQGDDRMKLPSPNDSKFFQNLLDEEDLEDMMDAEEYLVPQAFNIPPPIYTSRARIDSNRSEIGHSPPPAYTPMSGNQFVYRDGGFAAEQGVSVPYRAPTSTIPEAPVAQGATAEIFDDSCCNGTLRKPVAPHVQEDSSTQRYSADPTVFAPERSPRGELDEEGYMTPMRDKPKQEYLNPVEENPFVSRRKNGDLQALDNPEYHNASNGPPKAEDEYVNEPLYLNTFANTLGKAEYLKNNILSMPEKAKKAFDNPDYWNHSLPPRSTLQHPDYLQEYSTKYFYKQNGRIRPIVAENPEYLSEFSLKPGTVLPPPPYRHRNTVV
Sequence of Fibroblast growth factor receptor 2 (Homo sapiens) (P21802 22-821 limits assumed): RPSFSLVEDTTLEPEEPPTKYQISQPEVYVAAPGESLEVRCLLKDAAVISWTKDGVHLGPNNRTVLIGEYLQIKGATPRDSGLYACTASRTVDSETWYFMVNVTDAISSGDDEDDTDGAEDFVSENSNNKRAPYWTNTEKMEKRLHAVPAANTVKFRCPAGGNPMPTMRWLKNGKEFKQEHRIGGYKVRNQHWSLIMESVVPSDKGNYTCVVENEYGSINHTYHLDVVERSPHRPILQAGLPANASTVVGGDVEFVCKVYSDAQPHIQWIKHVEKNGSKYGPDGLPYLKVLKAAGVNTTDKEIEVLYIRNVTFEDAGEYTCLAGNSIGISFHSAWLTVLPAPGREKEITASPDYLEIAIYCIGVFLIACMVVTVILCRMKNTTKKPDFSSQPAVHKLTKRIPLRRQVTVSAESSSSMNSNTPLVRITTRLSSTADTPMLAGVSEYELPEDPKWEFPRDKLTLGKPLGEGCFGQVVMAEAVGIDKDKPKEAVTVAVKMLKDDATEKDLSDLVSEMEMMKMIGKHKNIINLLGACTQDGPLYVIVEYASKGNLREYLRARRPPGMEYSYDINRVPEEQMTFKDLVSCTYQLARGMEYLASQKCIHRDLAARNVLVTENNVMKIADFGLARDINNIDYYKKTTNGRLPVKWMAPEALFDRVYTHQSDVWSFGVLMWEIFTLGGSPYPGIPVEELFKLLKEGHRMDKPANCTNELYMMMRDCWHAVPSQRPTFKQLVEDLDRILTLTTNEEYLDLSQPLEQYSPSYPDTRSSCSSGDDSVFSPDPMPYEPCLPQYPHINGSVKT
Sequence of Tyrosine-protein kinase Fer (Homo sapiens) (P16591 whole entry, looked up): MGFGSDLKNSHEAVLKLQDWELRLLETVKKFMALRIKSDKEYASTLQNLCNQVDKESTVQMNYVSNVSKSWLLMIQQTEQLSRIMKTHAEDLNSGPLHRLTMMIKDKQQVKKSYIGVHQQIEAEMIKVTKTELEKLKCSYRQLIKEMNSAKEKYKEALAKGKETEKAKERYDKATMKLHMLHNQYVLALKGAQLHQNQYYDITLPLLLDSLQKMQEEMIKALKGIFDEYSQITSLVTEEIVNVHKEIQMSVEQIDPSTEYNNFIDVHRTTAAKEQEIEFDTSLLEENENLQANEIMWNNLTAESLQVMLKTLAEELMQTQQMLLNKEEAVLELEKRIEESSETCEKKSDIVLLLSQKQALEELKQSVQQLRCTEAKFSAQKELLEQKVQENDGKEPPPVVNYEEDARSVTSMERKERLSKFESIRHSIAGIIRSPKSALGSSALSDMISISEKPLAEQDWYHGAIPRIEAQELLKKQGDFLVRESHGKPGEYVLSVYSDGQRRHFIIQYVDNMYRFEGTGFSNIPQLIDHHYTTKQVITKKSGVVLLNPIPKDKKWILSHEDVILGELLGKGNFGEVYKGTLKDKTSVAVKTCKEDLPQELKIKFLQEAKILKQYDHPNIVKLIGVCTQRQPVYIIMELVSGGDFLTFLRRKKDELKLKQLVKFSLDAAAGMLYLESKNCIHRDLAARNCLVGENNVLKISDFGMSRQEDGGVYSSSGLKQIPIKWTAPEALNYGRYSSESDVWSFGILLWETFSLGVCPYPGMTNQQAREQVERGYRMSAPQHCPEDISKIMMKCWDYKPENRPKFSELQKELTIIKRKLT
Sequence of Tyrosine-protein kinase Fes/Fps (Homo sapiens) (P07332 whole entry): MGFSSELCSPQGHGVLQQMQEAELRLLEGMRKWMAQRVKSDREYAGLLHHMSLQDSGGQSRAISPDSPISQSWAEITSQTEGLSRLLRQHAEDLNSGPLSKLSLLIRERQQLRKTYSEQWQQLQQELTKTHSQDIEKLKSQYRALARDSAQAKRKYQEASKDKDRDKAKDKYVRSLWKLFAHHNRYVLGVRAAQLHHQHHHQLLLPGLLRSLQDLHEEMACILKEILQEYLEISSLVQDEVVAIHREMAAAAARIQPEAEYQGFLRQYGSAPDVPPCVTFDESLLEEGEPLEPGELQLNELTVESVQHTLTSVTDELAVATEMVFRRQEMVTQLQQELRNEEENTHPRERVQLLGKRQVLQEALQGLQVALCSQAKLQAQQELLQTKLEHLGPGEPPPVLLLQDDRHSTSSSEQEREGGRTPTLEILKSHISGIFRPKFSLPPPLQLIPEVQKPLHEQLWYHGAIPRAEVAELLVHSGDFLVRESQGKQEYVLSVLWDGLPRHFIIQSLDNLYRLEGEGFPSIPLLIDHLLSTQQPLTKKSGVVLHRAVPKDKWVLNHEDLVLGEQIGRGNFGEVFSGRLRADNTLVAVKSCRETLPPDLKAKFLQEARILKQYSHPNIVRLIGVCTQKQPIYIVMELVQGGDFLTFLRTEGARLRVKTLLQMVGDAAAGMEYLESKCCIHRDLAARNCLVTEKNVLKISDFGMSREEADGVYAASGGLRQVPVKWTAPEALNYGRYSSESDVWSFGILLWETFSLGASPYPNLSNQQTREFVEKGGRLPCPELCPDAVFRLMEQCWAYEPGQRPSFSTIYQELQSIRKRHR

For the compound `Cc1cccc2c1NC(=O)/C2=N\Nc1ccc(S(N)(=O)=O)cc1`, the inhibition (as a rule, the change of the read-out against control, counted positive when it falls) was found to be 5.1% in test [1]; 5.12% in test [2]; 2.12% in test [3]; 1.36% in [4]; 2.09% in test [5]; 0.78% in test [6]. Further, the inhibition in test [7] worked out at 1.05%; in test [8] it was 11.5%; in [9] it was 11%; in [10], 1.4%; in test [11], 0.93%; in test [12] it was 2.06%. Also, the inhibition came to 2.97% in [13]; 6.31% in test [14]; 5.84% in [15]; 7.75% in test [16]; 3.25% in test [17]; 3.97% in [18]. The inhibition in [19] was 3.33%; in test [20], 2.12%.
Turning to `O=S(=O)(CCNCc1ccc(-c2ccc3ncnc(Nc4ccc(OCc5cccc(F)c5)c(Cl)c4)c3c2)o1)c1ccccc1`, the inhibition turned out to be 13% in [1]; 4.95% in test [2]; 4.03% in test [3]; 0.96% in test [4]; 2.99% in [5]; 43.9% in test [6]. The inhibition was found to be 60.5% in [7]; 36.4% in test [8]; 89% in [9]; 3.86% in test [10]; 4.93% in test [11]; 4.42% in test [12]. Also, the inhibition in [13] stood at 4.26%; in test [14], 3.65%; in [15], 8.42%; in [16], 7.23%; in test [17], 11.6%; in [18], 7.36%. For the same compound, the figures for the inhibition in test [19] and in [20] were 6.93% and -5.68%, respectively.
As to `CCN(CC)S(=O)(=O)c1ccc(OC)c(Nc2ncc(-c3ccccc3)o2)c1`, the inhibition amounted to 15.1% in test [1]; 3.77% in [2]; 0.54% in [3]; 0.17% in test [4]; 7.93% in test [5]; 0.91% in test [6]. Moreover, the inhibition in test [7] was found to be 2.81%; in test [8] it was 7.08%; in test [9], 6.51%; in test [10] it was 0.84%; in test [11] it was 4.52%; in test [12], 0.12%. Besides, the inhibition in test [13] was -0.42%; in test [14], 0.18%; in test [15], 23.7%; in test [16], 15%; in [17], 54.6%; in test [18], 18.4%. The inhibition in [19] was found to be 59.5%; in [20], 2.44%.
In the case of `N#Cc1c(NC(=O)CN2CCOCC2)sc2c1CCCC2`, the inhibition in [1] was found to be 12.9%; in [2], 4.21%; in test [3] it was 4.07%; in [4], 2.41%; in test [5], 0.41%; in test [6] it was 2.23%. In addition, the inhibition was 4.83% in test [7]; 7% in [8]; 5.12% in [9]; 8.53% in test [10]; 9.05% in test [11]; 3.37% in test [12]. Further, the inhibition in test [13] stood at 6.23%; in test [14], 4.57%; in test [15], 3.5%; in [16], 3.03%; in [17], 7.88%; in test [18], 3.63%. The inhibition in test [19] was 6.45%; in test [20], -0.36%.
On to `COc1ccc(-c2nn3ncccc3c2-c2ccnc(Nc3ccc4c(c3)OCCO4)n2)cc1`, for which the inhibition is 35% in [1]; 1.77% in test [2]; 6.41% in test [3]; -0.35% in test [4]; 15.6% in [5]; 0.95% in test [6]. For the same compound, the inhibition in test [7] came to 17.2%; in test [8], 55.9%; in [9] it was 108%; in test [10], 1.56%; in [11], 11.8%; in test [12] it was 4.35%. Besides, the inhibition in test [13] is 7.51%; in test [14], -2.89%; in test [15], 11.2%; in test [16], 3.13%; in [17], 22.1%; in test [18], 3.94%. Further, the inhibition in test [19] is 12.6%; in test [20], 1.59%.
As for `COc1cc(Nc2nccc(Nc3ccc4c(C)n[nH]c4c3)n2)cc(OC)c1OC`, the inhibition was 65.5% in test [1]; 2.52% in [2]; 0.24% in test [3]; 11.2% in test [4]; 54.8% in test [5]; -1.05% in test [6]. In addition, the inhibition is 0.32% in [7]; 11.9% in test [8]; 27.6% in test [9]; 6.42% in test [10]; 36.1% in test [11]; 3.05% in [12]. Also, the inhibition in test [13] is 10.6%; in [14], 5.2%; in test [15], 24.8%; in [16] it was 7.33%; in test [17], 39.8%; in [18], 8.22%. Further, the inhibition in test [19] worked out at 30.5%; in test [20], 2.39%.

(Values after ChEMBL document CHEMBL1961873, “Compounds: GSK PKIS; Assays: Nanosyn kinase panel” (2012).)
